The results in this text go back to PubChem BioAssay.

SMILES strings stand for the structures. The source made the active and inactive calls. The rule behind the calls is not given here. Where a SMILES comes first, the peptide text is derived from it. The star is where a group is joined. Boc = CC(C)(C)OC(=O)*

The target in this assay is Pantothenate synthetase (Mycobacterium tuberculosis (strain ATCC 25618 / H37Rv)) (UniProt P9WIL5). The experiment in a line: Coupled enzyme confirmation of inhibitors against recombinant Mtb PanC (AID 375).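 Note: 0% = full reaction with vehicle and 100% = no enzyme background.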 The following applies: coupled enzyme assay; at 10 µM, stronger effect = higher value.
Pantothenate synthetase (Mycobacterium tuberculosis (strain ATCC 25618 / H37Rv)), sequence (P9WIL5 whole entry, looked up): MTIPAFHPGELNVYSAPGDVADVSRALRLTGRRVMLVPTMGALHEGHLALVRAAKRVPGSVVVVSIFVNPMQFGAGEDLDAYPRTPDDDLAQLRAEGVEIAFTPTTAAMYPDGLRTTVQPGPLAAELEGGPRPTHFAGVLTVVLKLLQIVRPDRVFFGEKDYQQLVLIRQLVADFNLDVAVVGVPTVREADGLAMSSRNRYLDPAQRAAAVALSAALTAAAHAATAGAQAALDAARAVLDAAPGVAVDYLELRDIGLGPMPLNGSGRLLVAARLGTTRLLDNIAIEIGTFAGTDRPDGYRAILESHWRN
`Cc1cc(=O)n2nc(N3CCCC(C(=O)N4CCc5ccccc54)C3)sc2n1` (stereo unspecified): the inhibition (commonly the percentage by which the read-out fell short of the control) was 4% (inactive). The same measure for `O=C(NCC(c1cccnc1)N1CCN(c2ccc(F)cc2)CC1)c1ccc(F)cc1` (stereo unspecified): 4% (inactive); for `CCC(C)C(NC(=O)OC(C)(C)C)C(=O)NC(CC(C)C)C(N)=O` (stereo not drawn) (Boc-Ile-Leu-NH2; configuration not given here): 0% (inactive); for `COc1cc(C2C(C#N)=C(N)OC3=C2C(=O)CC(C)(C)C3)ccc1OC(=O)N1CCOCC1` (stereo unspecified): 5% (inactive). Consider `COc1ccc(/C(O)=C2/C(=O)C(=O)N(CC3CCCO3)C2c2cccc(OC)c2)cc1` (stereo unspecified), for which the inhibition was 0% (inactive). For the compound `CCC(=O)Nc1cccc(Br)c1`, the inhibition is 2% (inactive).
